This is a sample that favours compounds with a hit; in the whole collection about 4% have one here.
Mtb UGM inh – Mtb UDP-galactopyranose mutase inhibition. P9WIQ1. purified UGM, fluorescence polarization probe displacement. hit rate 0.06% among 320,000. inhibition, % at 10 µM; in the data active = inhibition above about 10%, passing the limit was not always enough
GDH-TPI counter – inhibits GDH-TPI coupling enzymes, artifact for Mtb FBA screen. GDH-TPI coupled enzyme counterscreen, NADH absorbance. inhibition, % at 4.8 µM. hit rate 1.2% among 360,000. AID 588335; in the data active = inhibition above about 30%;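 also: 0% = DMSO wells and 100% = wells lacking the enzyme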
FBA Mtb inh – inhibits M. tuberculosis FBA enzyme; purified M. tuberculosis FBA, fluorescence read-out; inhibition, % at 1 µM; hit rate 2.3% among 360,000; in the data active = inhibition above about 27%;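 also: 0% = vehicle and 100% = reference inhibitor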
Mtb bLac sens – beta-lactam sensitization of Mtb H37Rv; M. tuberculosis H37Rv growth with meropenem, percent inhibition; inhibition, % at 25 µM; hit rate 0.27% among 330,000; AID 434955; call rule not given here;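 also: growth measured after seven days incubation then overnight dye step; 0% = bacteria only wells and 100% = bacteria with antibiotic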
Rv3671c inh – inhibits the M. tuberculosis serine protease Rv3671c | P9WHR9 | inhibition, % at 5.96 µM | hit rate 0.048% among 320,000 | AID 2606; in the data active = inhibition above about 38%;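 also: extracellular domain of Rv3671c used as enzyme; 0% = enzyme with DMSO and 100% = no enzyme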
Target sequence (P9WHR9 whole entry, looked up, the tested form may be a part): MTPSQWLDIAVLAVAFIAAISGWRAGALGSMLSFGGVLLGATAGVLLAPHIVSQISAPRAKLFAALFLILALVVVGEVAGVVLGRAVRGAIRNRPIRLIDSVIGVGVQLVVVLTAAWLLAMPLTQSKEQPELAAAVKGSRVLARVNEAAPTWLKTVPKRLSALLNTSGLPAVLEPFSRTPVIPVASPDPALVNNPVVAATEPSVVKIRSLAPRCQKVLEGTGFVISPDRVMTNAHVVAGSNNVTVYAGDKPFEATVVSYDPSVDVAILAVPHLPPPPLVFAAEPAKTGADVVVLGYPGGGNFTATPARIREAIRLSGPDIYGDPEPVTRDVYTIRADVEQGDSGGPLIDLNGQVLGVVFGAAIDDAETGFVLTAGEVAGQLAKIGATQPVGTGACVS
RecA intein inh – Mtb RecA intein splicing inhibition. P9WHJ3. cell-free RecA intein splicing, fluorescence. inhibition, % (no concentration beside the values). hit rate 0.75% among 290,000. AID 2221; in the data active = inhibition above about 30%;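 also: 0% = vehicle wells and 100% = reference inhibitor control wells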
Numbers without * were called inactive; ? = inconclusive; / = not tested or not shown; + = active, no number.

SMILES	Mtb UGM inh	GDH-TPI counter	FBA Mtb inh	Mtb bLac sens	Rv3671c inh	RecA intein inh
Cc1cccc(Nc2nc(N)c(C#N)c(CC#N)c2C#N)c1	-2	64*	0	?	3	2
CCOC(=O)c1ccc(-c2ccc(/C=C(\C#N)C(=O)NCC3CCCO3)o2)cc1 (stereo not given)	2	34*	-1	2	-2	-62
O=C(COC(=O)[C@@H]1CCCN1C(=O)c1cccs1)Nc1cccc([N+](=O)[O-])c1	0	2	-3	-9	-8	/
O=c1[nH]c(=S)[nH]c2c1C(c1ccc(Cl)cc1)OC(CCc1ccccc1)C2 (stereo not given)	/	/	-3	/	/	/
CCN(CC)S(=O)(=O)c1cc(NC(=O)Cn2ncc(Cl)c(Cl)c2=O)ccc1C	-1	8	3	-3	-6	52*
O=C(CC1S/C(=N/N=C/c2cccs2)NC1=O)Nc1ccc(Cl)c(Cl)c1 (stereo not given)	/	16	-1	59	2	-2
COc1cc(/C=N/NC(=S)NCc2ccco2)cc(OC)c1OC	2	37*	-7	-6	-3	2
Cc1cc(-c2ccc(C(=O)O)s2)cnc1N	3	17	+	3	2	-8
O=C1C=C(c2ccc(Cl)c(C(F)(F)F)c2)C[C@@H](c2ccc3c(c2)OCO3)C1	-2	14	-2	-3	-3	/
COc1ccc(/C=N/NC(=O)c2ccc3nc[nH]c3c2)c(OC)c1	0	35*	0	1	0	-1
Cc1cc(=O)oc2c3c(cc(OCC(=O)NCc4ccncc4)c12)OC(C)(C)CC3	-1	16	+	3	-5	-4
N/C(=N\N=C\c1ccc2c(c1)OCO2)c1nonc1N	0	32*	2	-3	-10	-1
COc1ccc(/C=N/N(C)c2cc(=O)n(C)c(=O)[nH]2)cc1OC	-3	46*	-2	3	3	10
O=C(O)c1cc(-c2cccc3ccccc23)nc2ccccc12	4	0	11	1	-5	0
COC(=O)c1nc2nc(-c3cccs3)cc(C(F)(F)F)n2n1	-1	18	+	3	5	-20
CCOC(=O)N1CCc2c(sc(N)c2C#N)C1	-2	/	/	-7	0	3
CC(/C=N/NC(=O)c1nnn(-c2nonc2N)c1CN1CCCCC1)=C\c1ccccc1	-4	34*	-2	0	-1	0
C/C(=N\Nc1ncc(Cl)cc1Cl)c1ccc(C#N)cc1	0	46*	-1	-5	6	0
COC(=O)c1cc(CC(=O)c2ccc(O)cc2O)c(C)o1	0	36*	1	5	-1	-2
CS(=O)(=O)c1ccc2sc(NC(=O)c3cc4ccccc4o3)nc2c1	2	72*	5	3	-11	-1
CCc1cc(C(=O)N2CCCc3ccccc32)sc1C	-1	-2	-4	-1	-2	6
CC(=NNc1nc2ccccc2s1)c1ccncn1	/	34*	-4	/	/	/
CC(C)(C)c1ccc(/C=N/N2CCN(c3ccccn3)CC2)cc1	0	3	1	82	5	4
COC1OC(CO)C(N=C(C)C)C1O (stereo not given)	/	11	9	/	/	/
Cn1c(C(=O)N2CCc3ccccc3C2)cc2c(=O)n3ccccc3nc21	2	10	73*	-7	-2	-96
SMILES	Mtb UGM inh	GDH-TPI counter	FBA Mtb inh	Mtb bLac sens	Rv3671c inh	RecA intein inh
CCS(=O)(=O)C1=NN2C(=N)/C(=C\c3ccc(OC(=O)c4ccco4)c(Br)c3)C(=O)N=C2S1	-6	/	/	4	-5	11
CSc1ncc(C(=O)O)c(C)n1	4	-1	-1	-1	8	0
C=CCn1c(N)c(C(=O)OC(C)CC)c2nc3ccccc3nc21 (stereo not given)	/	20	167*	/	/	-77
C=CCN1C(=O)NC(c2ccc(OC)cc2)(C(F)(F)F)S/C1=C(\C#N)c1nnc(N2CCOCC2)n1-c1ccccc1 (stereo not given)	1	7	0	3	2	43*
Cc1ccc(CNc2nc(N)c([N+](=O)[O-])c(NCc3ccccc3)n2)cc1	-1	1	0	0	-1	-6
CCOC(=O)Cn1c(C)c(Br)c(COC)c(C#N)c1=O	-1	2	1	7	7	/
CC1(CC(=O)N/N=C/c2cc(Br)c(O)cc2O)OCCO1	4	48*	3	6	0	-4
Cc1ccc(S(=O)(=O)N2CCN(C(=O)c3ccco3)CC2)c(C)c1	-2	-3	-2	6	-68	-1
CC(=O)Nc1c(S(=O)(=O)c2ccccc2)c2nc3ccccc3nc2n1Cc1ccccc1	0	11	148*	-5	-1	1
